An excerpt weighted towards active compounds, which were near 11% of everything screened.
USP30 inh – human USP30 deubiquitinase inhibition. Q70CQ3. purified USP30, Ub-rhodamine cleavage fluorescence. inhibition, % at 25 µM. actives 5.3% (n = 47,000)
Target sequence (Q70CQ3 whole entry, looked up): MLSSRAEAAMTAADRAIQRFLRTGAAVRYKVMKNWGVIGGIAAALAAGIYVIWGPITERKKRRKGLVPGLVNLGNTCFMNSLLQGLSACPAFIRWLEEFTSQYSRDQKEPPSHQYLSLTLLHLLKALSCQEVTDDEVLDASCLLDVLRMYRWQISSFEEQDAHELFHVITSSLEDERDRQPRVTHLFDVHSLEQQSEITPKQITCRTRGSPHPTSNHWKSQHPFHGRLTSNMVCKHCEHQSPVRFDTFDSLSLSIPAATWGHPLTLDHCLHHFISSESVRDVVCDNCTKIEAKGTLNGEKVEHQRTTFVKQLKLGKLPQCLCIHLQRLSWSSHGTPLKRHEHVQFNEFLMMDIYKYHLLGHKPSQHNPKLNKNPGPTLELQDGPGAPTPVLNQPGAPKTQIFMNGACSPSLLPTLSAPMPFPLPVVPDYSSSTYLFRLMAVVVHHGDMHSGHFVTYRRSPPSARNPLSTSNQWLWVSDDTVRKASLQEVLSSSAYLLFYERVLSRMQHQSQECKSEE
USP17 block – inhibitors of human USP17 deubiquitinase. A8MUK1. purified USP17, Ub-rhodamine cleavage fluorescence, 3 h. inhibition, % at 50 µM. actives 6.5% (n = 47,000). AID 1645855
USP28 block – inhibitors of human USP28 deubiquitinase | Q96RU2 | purified USP28, Ub-rhodamine cleavage fluorescence, 30 min | inhibition, % at 25 µM | actives 3% (n = 47,000) | AID 1645857
The depositor's hits bear a star. Cut-off read from the data, not from the text of the source: active = inhibition above about 30%; inactive = the rest.

For CNC(=O)c1cc2nc(N(C)C)n(-c3ccc(F)cc3)c2s1 the results were USP30 inh -2.9, USP17 block 70.8* and USP28 block 45.5*.
Screening COc1ccc(N(CC(=O)NC2CCCCC2)C(=O)c2ccc(-c3ccccc3)[nH]2)cc1OC returned USP30 inh -10.6, USP17 block 78.5* and USP28 block -8.4.
Cc1nc(SCc2ccccc2C)c2oc3ccccc3c2n1 was read as USP17 block 60.2*.
Cc1c(C)n(-c2ccccc2)c2ncn(CC(=O)NCCCc3ccccc3)c(=O)c12 was read as USP30 inh -0.7, USP17 block 69.8* and USP28 block -2.2.
Screening Cc1nc(SCC(=O)Nc2cccc3ccccc23)c2oc3ccccc3c2n1 returned USP30 inh 41.9*, USP17 block 30.6* and USP28 block 24.8.
`COc1ccccc1C(=O)N1CCN(C(=O)c2cc3ccccc3[nH]2)CC1` gave USP30 inh 4.1, USP17 block -8.0 and USP28 block -0.5.
For O=C(Nc1ccc(F)cc1)c1ccc2c(c1)C1C3CCC(C3)C1C(c1ccccc1)N2 (configuration not stated) the results were USP30 inh 31.7*, USP17 block 2.1 and USP28 block 2.9.
Screening COc1ccccc1C(=O)Nc1ccc(-c2nc3ccccc3o2)c(O)c1 returned USP30 inh 14.8, USP17 block 14.3 and USP28 block 15.3.
`Cc1nc(-c2ccccc2)n(Cc2ccccc2F)c(=O)c1CCO` gave USP30 inh -3.4 and USP28 block 17.7.
`COc1cccc(NC(=O)CCC(=O)N2CCSc3ccccc32)c1` gave USP30 inh -10.6, USP17 block -5.1 and USP28 block 35.4*.
COc1cc2ccccc2cc1C(=O)Nc1cccc(C)c1C was read as USP17 block 56.9*.
Screening c1ccc(OCc2nc(-c3ccc(-n4ccnc4)nc3)no2)cc1 returned USP30 inh 27.9, USP17 block 21.5 and USP28 block 24.4.
`CN1[C@@H](CCC(=O)N2CCC(O)CC2)CNC(=O)[C@@H]2[C@H]1CCN2Cc1ccc(O)cc1` gave USP30 inh 55.5*, USP17 block -24.2 and USP28 block 42.8*.
Screening CC(C(=O)Nc1ccc2c(c1)OCCO2)N1CCC(C(=O)c2ccccc2)CC1 (configuration not stated) returned USP30 inh 8.6, USP17 block 10.7 and USP28 block 23.3.
Screening O=C(CCNc1c(N2CCCC2)c(=O)c1=O)Nc1ccccc1F returned USP30 inh -19.2, USP17 block -8.2 and USP28 block -14.3.
O=S(=O)(c1cccnc1)N1CCC2(C1)Nc1cccnc1NC2=NCc1ccccc1 (configuration not stated) was read as USP30 inh -468.6, USP17 block -45.9 and USP28 block -126.0.
Screening O=C(Cn1c(=O)n(Cc2ccc(C(=O)NC3CCCC3)cc2)c(=O)c2ccccc21)c1ccc(Cl)c(Cl)c1 returned USP30 inh 12.4, USP17 block 18.7 and USP28 block 3.4.
`O=C(NC1CCCCC1)C(c1ccc(F)cc1)N(Cc1cccnc1)C(=O)C1COc2ccccc2O1` (configuration not stated) gave USP30 inh 12.6, USP17 block -8.7 and USP28 block 6.1.
Screening Cc1ccccc1OCCC(=O)NC(c1ccccc1)c1ccccc1 returned USP30 inh 21.1, USP17 block 32.0* and USP28 block 9.7.
CCc1ccc(NC(=O)CCNc2cc(C)nc3nc(-c4cccnc4)nn23)cc1 was read as USP30 inh -46.8, USP17 block 34.4* and USP28 block -41.8.
`COC(=O)c1cc(OC)cc(O)c1OC(=O)c1c(O)cc2cc(C)oc(=O)c2c1O` gave USP30 inh -131.7, USP17 block -55.6 and USP28 block -35.5.
Screening CCC1=C(c2ccc(C)cc2)S(=O)(=O)NC1=NCC(=O)NC1CCCCCC1 returned USP30 inh -15.1, USP17 block -7.8 and USP28 block -11.5.
Screening CN(CC(=O)N1CCC(Cc2ccccc2)CC1)Cc1ccccc1 returned USP30 inh 10.3, USP17 block 5.6 and USP28 block 7.1.
For COc1ccc(-c2cnc(N3CCN(CCO)CC3)nc2)cc1 the results were USP30 inh -44.1 and USP28 block -1.5.
`O=C1COc2ccc(NC(=O)N3CCN(Cc4ccc5c(c4)OCO5)CC3)cc2N1` gave USP30 inh 7.7, USP17 block 0.0 and USP28 block 9.3.
For CCn1cc(S(=O)(=O)N2CCc3nc[nH]c3C2)cn1 the results were USP30 inh 10.8, USP17 block 0.0 and USP28 block 0.9.
COc1cccc(C(=O)OC(C(=O)c2c[nH]c3ccccc23)c2ccccc2)c1OC (configuration not stated) was read as USP17 block -37.6.
For COc1ccccc1NS(=O)(=O)c1cccc(NC(=O)CCc2nc3ccccc3s2)c1 the results were USP30 inh -124.5, USP17 block 61.2* and USP28 block 24.7.
For O=c1[nH]c(-c2ccncc2)nc2c1CCN(Cc1ccc(Cl)cc1)C2 the results were USP30 inh 42.7*, USP17 block 28.2 and USP28 block 8.6.
Cc1nc(-c2nccn2C)cc(C2CCCN(C(=O)c3ccccc3)C2)n1 (configuration not stated) was read as USP30 inh -1.8, USP17 block -4.9 and USP28 block -4.1.
Screening Cc1cccc(CN2CCC3(CC2)CCN(c2cnn(C)c2)C3=O)n1 returned USP30 inh 15.8, USP17 block 0.0 and USP28 block 7.3.
O=C(C1CCOC1)N1CCC2(CC1)CN(c1cccnc1)c1ccccc12 (configuration not stated) was read as USP30 inh 49.3* and USP28 block 26.3.
Screening COc1ccc(S(=O)(=O)NCCSc2ccccc2)cc1Br returned USP30 inh 36.7*, USP17 block 27.6 and USP28 block 13.7.
Cc1c(Cl)cccc1NS(=O)(=O)c1ccc2[nH]cc(C(=O)N3CCCCCC3)c(=O)c2c1 was read as USP30 inh -82.5, USP17 block -14.4 and USP28 block 3.0.
`Cc1ccc(CNS(=O)(=O)c2ccc3onc(C(=O)N4CCOCC4)c3c2)cc1` gave USP30 inh -11.9, USP17 block -6.7 and USP28 block -2.8.
For O=C(CS(=O)(=O)c1[nH]c(-c2ccc(F)cc2)nc1-c1ccccc1)Nc1ccc(F)cc1 the results were USP30 inh -17.5, USP17 block 0.1 and USP28 block -1.0.
For CNC(=O)N1CC[C@H]2COC(=O)N(Cc3ccccc3)[C@@H]2C1 the results were USP30 inh -13.4, USP17 block -8.9 and USP28 block -1.2.
COc1ccccc1OCc1nc2c3c(C)c(C)oc3ncn2n1 was read as USP30 inh -89.1, USP17 block -28.8 and USP28 block -4.9.
`COc1ccc(C2CC(c3ccc(Br)cc3)=NN2C(=O)CSC2CCCCC2)cc1` (configuration not stated) gave USP30 inh 8.4, USP17 block -0.5 and USP28 block -3.2.

Screens deposited in PubChem BioAssay by Buhrlage Lab, Dana-Farber Cancer Institute and Novartis Institutes for BioMedical Research (Cambridge, Mass).
